{
  "source": "ChEMBL document CHEMBL3988442",
  "about": "“University of Dundee, Small-Polar-MMV Screening Library” (2021)",
  "note": "Out of some 48,000 compounds screened, about 13,000 (27%) showed an effect of 50% or more. The list shows a part of the results.",
  "data": [
    {"system": "Wolbachia pipientis", "test": "Anti-Wolbachia Cell-Based Screen", "assay_type": "functional", "set-up": "scale not given: in the data most compounds retested in dose-response had high values", "settings": "5 µM", "units": {"Percent Effect": "%"}, "values": [
      {"smiles": "O=C(O)C(F)(F)F.O=C(O)C(F)(F)F.c1ccc(CN2C[C@@H]3COC[C@]3(COCC3CCOCC3)C2)nc1", "Percent Effect": 9.184},
      {"smiles": "CCC(O)CN1CCN(C(=O)Cc2nc(-c3ccco3)oc2C)CC1", "note": "(stereo not drawn)", "Percent Effect": -5.833},
      {"smiles": "COc1cc(C2SCC(=O)Nc3ccsc32)cc(OC)c1O", "note": "(stereo not drawn)", "Percent Effect": -0.1259},
      {"smiles": "CN(C)C(=O)C1CCC2(CCNCC2)C1.O=C(O)C(F)(F)F", "note": "(stereo not drawn)", "Percent Effect": -33.97},
      {"smiles": "OC[C@H]1CN2CCN(c3ccccn3)C[C@@H]2[C@@H]1c1ccccc1", "Percent Effect": 97.55},
      {"smiles": "COC(=O)CCC(=O)NC(C)Cc1ccccc1Br", "note": "(stereo not drawn)", "Percent Effect": 5.861},
      {"smiles": "CCc1ncc(CN(CCc2ccccc2)Cc2cccs2)cn1.O=C(O)CC(O)(CC(=O)O)C(=O)O", "Percent Effect": 50.24},
      {"smiles": "CN(Cc1cccnc1)[C@@H]1CN(CC2CC2)[C@@H]2CCCO[C@H]12.O=C(O)C(F)(F)F.O=C(O)C(F)(F)F.O=C(O)C(F)(F)F", "Percent Effect": -5.445},
      {"smiles": "N#Cc1ccc(C(=O)NS(=O)(=O)c2ccc(C#N)c(Cl)c2)cc1", "Percent Effect": -4.058},
      {"smiles": "Cn1cnc(S(=O)(=O)N2C[C@H]3CN(Cc4ccccn4)C[C@H]3C2)c1.O=C(O)C(F)(F)F.O=C(O)C(F)(F)F", "Percent Effect": 1.449},
      {"smiles": "CCC(O)CN1CCN(C(=O)Cc2c(C)nc(C)[nH]c2=O)CC1", "note": "(stereo not drawn)", "Percent Effect": -7.478},
      {"smiles": "Cc1nnc(N2CCNCC2)c(C(N)=O)c1C", "Percent Effect": -61.72},
      {"smiles": "Cl.Cl.Fc1ccc2c(c1)C1(CCNCC1)CC2NC1CC1", "note": "(stereo not drawn)", "Percent Effect": 108.3},
      {"smiles": "O=C(Cc1cccs1)N1C[C@@H]2OCCN(CC3CCCC3)[C@@H]2C1.O=C(O)C(F)(F)F", "Percent Effect": -11.83},
      {"smiles": "O=C(NCc1cccnc1)C1=NOC2(CCCN(CCO)C2)C1", "note": "(stereo not drawn)", "Percent Effect": 6.778},
      {"smiles": "COc1ccc(C(=O)C2CCCN(Cc3ccc(C)o3)C2)c(OC)c1", "note": "(stereo not drawn)", "Percent Effect": -6.752},
      {"smiles": "C[C@@H]1CN(C2CCOCC2)C[C@]12CCN(c1cccnc1)C2=O.O=C(O)C(F)(F)F.O=C(O)C(F)(F)F", "Percent Effect": 17.85},
      {"smiles": "CCc1ccc(CN2CCN(C)c3ncccc3C2)o1.O=C(O)C(F)(F)F.O=C(O)C(F)(F)F", "Percent Effect": 45.7},
      {"smiles": "O=C(O)C(F)(F)F.O=C(O)C(F)(F)F.c1cnc(N2CCO[C@H]3CN(CC4CC4)C[C@H]32)nc1", "Percent Effect": 92.7},
      {"smiles": "O=C1CSC(c2cccs2)c2cnn(C3CCCC3)c2N1", "note": "(stereo not drawn)", "Percent Effect": 10.18},
      {"smiles": "Cc1ccc2c(c1)C(NC1CC1)CC21CCNCC1.Cl", "note": "(stereo not drawn)", "Percent Effect": 121},
      {"smiles": "CN1CCCC(Cc2cncc(Br)c2)CC1", "note": "(stereo not drawn)", "Percent Effect": -8.172},
      {"smiles": "CN(C)C(=O)N1CCCC2(CCN(Cc3ccncc3)C2)C1", "note": "(stereo not drawn)", "Percent Effect": -11.09},
      {"smiles": "O=S1(=O)C[C@@H]2[C@H](C1)N(Cc1ncc[nH]1)CCN2Cc1cccnc1", "Percent Effect": -2.711},
      {"smiles": "CN(C)C(=O)c1ccc(-c2cccc3c2CCNC3)cc1", "Percent Effect": 85.47},
      {"smiles": "O=C(O)C(F)(F)F.O=C(O)C(F)(F)F.O=C(O)C(F)(F)F.c1cncc(CN2CCO[C@H]3[C@H](OCCN4CCCC4)CC[C@@H]32)c1", "Percent Effect": 103},
      {"smiles": "CC(C)=CCN1C[C@H]2CC[C@@H]1CN(C(=O)Cc1c(C)nc(C)[nH]c1=O)C2", "Percent Effect": -7.395},
      {"smiles": "NCC1(c2cccc(C(F)(F)F)c2)CCCCC1", "Percent Effect": -7.297}
    ]}
  ]
}
